Assay outcomes deposited in PubChem by National Center for Advancing Translational Sciences (NCATS).
Compounds with a hit are over-represented: about 17% of the library has one in this group of screens.
TDP1 cell CPT: qHTS for Inhibitors of human tyrosyl-DNA phosphodiesterase 1 (TDP1): qHTS in cells in presence of CPT; Potency, µM (highest dose often 46.2 µM), actives largely listed as inhibitors; chicken DT40 Tdp1-/-;hTDP1 cells + 20 nM CPT, ATP luminescence, 48 h; AID 686979, 2013; 420,000 compounds, 12% hits; note: nearly all actives have a fitted effect of over 55% in size
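Cell growth measured by CellTiter-Glo luminescence after a minimum 48 h, 37 C compound exposure with 20 nM CPT in Tdp1-knockout DT40 cells stably expressing hTDP1, seeded 400/well; qHTS titration format.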
TDP1 inh: qHTS Assay for Inhibitors of Tyrosyl-DNA Phosphodiesterase (TDP1) | Tyrosyl-DNA phosphodiesterase 1 (Homo sapiens), Q9NUW8 | recombinant TDP1, AlphaScreen DNA substrate cleavage | Potency, µM (doses to about 130 µM), actives largely listed as inhibitors | 350,000 compounds, 0.28% hits; note: nearly all actives have a fitted effect of over 40% in size
Target sequence (Q9NUW8 whole entry, looked up): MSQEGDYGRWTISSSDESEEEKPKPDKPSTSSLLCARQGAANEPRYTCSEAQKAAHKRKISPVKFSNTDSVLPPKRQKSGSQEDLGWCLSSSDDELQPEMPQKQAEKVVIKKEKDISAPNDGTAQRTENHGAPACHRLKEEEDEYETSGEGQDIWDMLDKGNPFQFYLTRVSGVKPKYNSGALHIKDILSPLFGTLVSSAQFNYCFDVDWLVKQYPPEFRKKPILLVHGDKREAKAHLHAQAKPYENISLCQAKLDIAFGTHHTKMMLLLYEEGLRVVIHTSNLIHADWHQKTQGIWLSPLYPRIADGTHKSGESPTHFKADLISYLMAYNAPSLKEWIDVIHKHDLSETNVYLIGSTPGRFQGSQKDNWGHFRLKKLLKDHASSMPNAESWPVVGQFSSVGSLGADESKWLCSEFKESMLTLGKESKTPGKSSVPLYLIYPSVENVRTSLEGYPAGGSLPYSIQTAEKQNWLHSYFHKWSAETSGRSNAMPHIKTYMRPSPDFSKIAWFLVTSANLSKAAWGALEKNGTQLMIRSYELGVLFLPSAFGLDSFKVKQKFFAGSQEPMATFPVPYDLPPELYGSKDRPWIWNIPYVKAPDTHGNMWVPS
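Recombinant E. coli-expressed Tdp1 (1 nM) preincubated with compound 15 min at RT, then 5'-biotin/3'-phosphotyrosine-FITC DNA substrate (15 nM) added for 5 min. AlphaScreen beads (10 ug/ml) added, 10 min RT; tyrosine-FITC cleavage read as signal loss.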
TDP1 cell noCPT: qHTS for Inhibitors of human tyrosyl-DNA phosphodiesterase 1 (TDP1): qHTS in cells in absence of CPT; DT40 Tdp1-/- hTDP1 cells, no CPT, ATP luminescence, 48 h; Potency, µM (doses to about 46.2 µM), usual class: inhibitors; 420,000 compounds, 15% hits; note: nearly all actives have a fitted effect of over 55% in size
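Readout: luminescence from CellTiter-Glo after 30 min in the dark at RT. Cells: DT40 Tdp1-/- with stable hTDP1, 400/well. Exposure: compounds alone, ≥48 hr, 37 °C.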
ClpP mod: qHTS Assay for Activators of ClpP | ATP-dependent Clp protease proteolytic subunit (Bacillus subtilis (strain 168)), P80244 | purified B. subtilis ClpP, FRET peptide cleavage, 20 min | Potency, µM (titrated, usually from 57.5 µM) | 340,000 compounds, 1.9% hits | AID 651965, 2013; active = well fitted falling curve with a large enough effect; inconclusive = small, poorly fitted or top-dose-only effect; inactive = no such curve, though single readings can be large or run the other way; note: the source files actives as falling curves though it sought activators and does not explain the sign; nearly all actives have a fitted effect of over 65% in size
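Buffer: 100 mM Tris/HCl pH8, 100 mM KCl, 0.05% low protease BSA, 2.5% glycerol, 0.01% Tween-20. ClpP 10 microg/mL final; 20 min RT; delta FRET normalized to ADEP and DMSO controls.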
Of the large screens only hits and unclear results are named; the others gave an inactive call; ! = a repeat was not active. Unless noted, calls come from the whole dose curve; as a rule, active = well fitted curve in the direction sought with a large enough effect; inconclusive = small, poorly fitted or top-dose-only effect, or another doubt; inactive = no such curve, though single readings can be large; an effect the other way counts as inactive or inconclusive.

Cc1ccccc1C(=O)N/N=C/c1ccc([N+](=O)[O-])s1	TDP1 cell CPT 16µM, TDP1 cell noCPT 13µM
Cc1nc2c(C(=O)NCCc3ccccc3)c[nH]n2c(=O)c1Cl	ClpP mod inconclusive
CCOc1ccc2nc(NC(=O)c3ccccn3)sc2c1	TDP1 cell CPT 0.82µM, TDP1 cell noCPT 0.65µM (no result: TDP1 inh, ClpP mod)
CCc1ccc(/C=C2/Sc3ccccc3N(CC(=O)NCCCOC)C2=O)cc1	none (no result: TDP1 cell CPT, TDP1 cell noCPT, ClpP mod)
COC(=O)CSCc1nc(-c2ccc(C(=O)OC)cc2)oc1C	none
CN(C)CCNC(=O)C(c1ccccc1)c1ccccc1	none (no result: TDP1 inh)
CCCC(=O)Nc1ccc(-c2nc3cc(C)ccc3o2)cc1	ClpP mod 39.8µM
CCOc1ccc(CNC(=O)C2=Cc3cc(Br)ccc3OC2)cc1OC	TDP1 cell CPT inconclusive, TDP1 cell noCPT inconclusive
CN(C)c1cc[n+](CC(=O)Nc2cc(C(F)(F)F)ccc2Cl)cc1	TDP1 cell CPT 16µM, TDP1 cell noCPT 8.2µM
COc1ccc2c(c1)c1c(c(=O)n(-c3ccccc3)c(=O)n1CC(=O)Nc1ccc(F)cc1)n2C	none
O=C(c1nc[nH]c1C(=O)N1CCN(c2ccccc2)CC1)N1CCN(c2ccccc2)CC1	TDP1 cell CPT 13µM
Cc1cc(C)n(-c2ccc(C(=O)N3CCN(S(=O)(=O)c4ccc(Br)cc4Cl)CC3)cc2)n1	TDP1 cell CPT 23µM, TDP1 cell noCPT 16µM (no result: TDP1 inh)
COc1ccc(-c2c(-c3ccc4c(c3)OCO4)noc2C)cn1	TDP1 cell CPT inconclusive, TDP1 cell noCPT 11µM! (no result: TDP1 inh)
O=C(O)c1ccc2c3c(ncnc13)-c1ccccc1C2=O	TDP1 cell CPT 23µM, TDP1 cell noCPT 23µM
COc1ccc(N2CCN(c3oc(Cc4cccc5ccccc45)nc3C#N)CC2)cc1	TDP1 cell CPT inconclusive, TDP1 cell noCPT 6.5µM
COc1ccc(-c2[nH]c(-c3ccc(OC)c(OC)c3)nc2SCC(=O)Nc2ccccc2)cc1	TDP1 cell CPT 16.4µM, TDP1 cell noCPT inconclusive
CCOc1ccc(S(=O)(=O)N(CC(=O)NCCSCc2ccccc2)c2ccccc2)cc1	none (no result: TDP1 inh)
O=C(c1cnc2n(c1=O)CCS2)N1CCN(C(c2ccccc2)c2ccc(Cl)cc2)CC1 (stereo not drawn)	TDP1 cell CPT 12µM, TDP1 cell noCPT 21µM
CC(C)C(=O)NS(=O)(=O)c1ccc(NS(C)(=O)=O)cc1	none
CCc1ccccc1NC(=O)CSc1nc2ncccc2o1	none
CC(C)c1cc(Cn2c3ccccc3c(=O)n2C(C)Cn2cc(CCCC#N)nn2)on1 (stereo not drawn)	none (no result: TDP1 inh)
Cn1nnnc1Sc1ncnc2scc(-c3ccccc3Cl)c12	none (no result: TDP1 cell CPT, TDP1 cell noCPT, ClpP mod)
COc1cc(OC)c(CN2CCOc3ccc(CN4CCC(O)CC4)cc3C2)c(OC)c1	TDP1 cell CPT inconclusive, TDP1 cell noCPT 23µM (no result: TDP1 inh, ClpP mod)
COc1ccc(-c2noc(N3CCC(C(=O)Nc4ccc(C)c(F)c4)CC3)n2)cc1OC	TDP1 cell CPT inconclusive, TDP1 cell noCPT 16µM
CC(C)N(c1ccccc1)c1ccc(NC(=O)COC(=O)CCN2C(=O)c3cccc([N+](=O)[O-])c3C2=O)cc1	TDP1 cell CPT inconclusive, TDP1 cell noCPT 16.4µM
C[C@H]1CN(c2ccccc2)C(=O)[C@@H]1CC(=O)Nc1ccc(Br)cc1	TDP1 cell CPT inconclusive, TDP1 cell noCPT inconclusive (no result: TDP1 inh)
CN1CCN(S(=O)(=O)c2ccc3c(c2)oc(=O)n3C)CC1	none
CC(=O)c1cc(-c2ccc(F)cc2)n(CCC(=O)Nc2nc3ccc(C)cc3s2)c1C	TDP1 cell CPT 26µM, TDP1 cell noCPT 16µM
CCN(CC)S(=O)(=O)c1cc(C(=O)N2CCc3ccccc32)ccc1Cl	TDP1 cell CPT inconclusive, TDP1 cell noCPT 9.2µM
COc1ccc(C2=CC(=O)C[C@H](c3ccc4c(c3)OCO4)C2)cn1	none
Cc1ccc(/C=C/C(=O)Nc2nc3ccccc3[nH]2)cc1	TDP1 cell CPT 13µM, TDP1 cell noCPT inconclusive
COc1ccc(-c2cc(-c3cccs3)c(C#N)c(SCC(=O)NCc3ccco3)n2)cc1	TDP1 cell CPT 1.84µM, TDP1 cell noCPT 2.31µM, ClpP mod inconclusive
COc1cc(SC)ccc1C(=O)Nc1cccc(C)n1	TDP1 cell CPT inconclusive, TDP1 cell noCPT 5.8µM
COc1ccc(CC(N)c2csc(Nc3cnccn3)n2)cc1 (stereo not drawn)	TDP1 cell CPT inconclusive, TDP1 cell noCPT inconclusive (no result: TDP1 inh)
Cc1cc(C(=O)CN2C(=O)NC(c3ccccc3)(c3ccccc3)C2=O)c(C)n1Cc1ccccc1	TDP1 cell CPT inconclusive, TDP1 cell noCPT inconclusive
Cc1c2c(nc3ccccc13)CCC(C(C)(C)C)C2 (stereo not drawn)	TDP1 cell CPT inconclusive, TDP1 cell noCPT inconclusive (no result: ClpP mod)
COc1ccc(CCNS(=O)(=O)c2ccc3c(c2)CCCC3)cc1OC	TDP1 cell CPT inconclusive, TDP1 cell noCPT inconclusive
COc1cc(CN2CCN(CC#Cc3ccccc3)CC2CCO)cc(OC)c1 (stereo not drawn)	TDP1 cell CPT inconclusive, TDP1 cell noCPT inconclusive (no result: TDP1 inh)
O=C1c2c(O)cccc2[C@H]([C@@H]2O[C@H](CO)[C@@H](O)[C@H](O)[C@H]2O)c2cc(CO)cc(O)c21	none (no result: TDP1 inh, ClpP mod)
O=S(=O)(c1ccc(Oc2ccc3c(c2)OCO3)c(S(=O)(=O)N2CCOCC2)c1)N1CCOCC1	TDP1 cell CPT 0.89µM, TDP1 cell noCPT 11µM
CCOC(=O)C1=C(N)Oc2c(c(=O)[nH]c3ccccc23)C1c1ccccc1 (stereo not drawn)	TDP1 cell CPT 23.1µM, TDP1 cell noCPT 13µM
CCOC(=O)Cn1c(-c2cccnc2)nc(-c2ccccc2)c1-c1ccccc1	TDP1 cell CPT inconclusive, TDP1 cell noCPT 23.1µM (no result: TDP1 inh, ClpP mod)
CN(C(=O)c1cnn(-c2ncc3c(n2)-c2ccccc2CCC3)c1C1CC1)C1CCOC1 (stereo not drawn)	none (no result: TDP1 inh, ClpP mod)
COc1ccc(-c2[nH]c(-c3ccc(C)cc3)nc2SCC(=O)NC2CCCC2)cc1	TDP1 cell CPT inconclusive, TDP1 cell noCPT inconclusive
COc1ccc(N(C(=O)CCl)C(C(=O)NC2CCCCC2)c2cccnc2)cc1 (stereo not drawn)	TDP1 cell CPT 3.3µM, TDP1 cell noCPT 2.3µM
CCCCn1[nH]c(-c2ccccc2)cc1=O	TDP1 cell CPT inconclusive, TDP1 cell noCPT 18µM
